In the library only some 5.3% were active in any assay of this set; here they are far more common.
Tau ThT inhib – inhibitors of human tau fibril formation, thioflavin T binding | P10636 | recombinant tau K18 P301L, heparin-induced fibrillization, ThT fluorescence | Potency, µM (doses to about 57.4 µM), without a hit: at the top dose activity, negative = inhibition, hits mostly inhibitors | hit rate 2.1% among 270,000; also: potency is read from the fitted curve at half-maximal effect; nearly all actives have a fitted effect of over 55% in size
Target sequence (P10636 561-689 P618L limits assumed): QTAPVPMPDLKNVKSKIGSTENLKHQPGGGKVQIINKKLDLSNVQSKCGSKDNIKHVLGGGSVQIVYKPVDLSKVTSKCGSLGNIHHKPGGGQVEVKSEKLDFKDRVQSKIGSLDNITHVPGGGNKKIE
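K18 P301L tau (15 uM + 0.24 uM Alexa 594-tagged), heparin 20 uM, NaOAc pH 7, 6 h 37 C; ThT 30 uM, 1 h RT, ex 450/em 510 nm.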
Tau fibril FP – blocks human tau fibril formation measured by polarization; P10636; Potency, µM (top dose mostly 57.7 µM), inactives show top-dose activity, negative = inhibition, hits mostly inhibitors; K18 P301L tau heparin fibrillization, Alexa594 FP, 6 h; hit rate 0.39% among 280,000; also: potency is read from the fitted curve at half-maximal effect; nearly all actives have a fitted effect of over 55% in size
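Quantitative HTS format: compounds meet 15 uM recombinant K18 P301L tau and Alexa 594-tau tracer in 100 mM sodium acetate pH 7; 20 uM heparin triggers fibrillization at 37 C over 6 hr; FP gives the signal.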
JMJD2E inh – JMJD2E (human) inhibition; JMJD2E catalytic domain, FDH-coupled NADH fluorescence (FDH is formaldehyde dehydrogenase); AID 2147; hit rate 1.6% among 230,000; Potency, µM (titrated, usually from 57.1 µM), for inactives: at the top dose activity change, negative = inhibition, most hits filed as inhibitors; active = well fitted inhibition curve with a large enough effect, not every such curve was filed as active; inconclusive = small, poorly fitted or top-dose-only effect, or another doubt; inactive = no such curve, though single readings can be large or run the other way;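 also: potency is read from the fitted curve at half-maximal effect; 0% = wells with enzyme and -100% = buffer wells without enzyme; nearly all actives have a fitted effect of over 50% in size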
Target sequence (B2RXH2 1-337 limits assumed): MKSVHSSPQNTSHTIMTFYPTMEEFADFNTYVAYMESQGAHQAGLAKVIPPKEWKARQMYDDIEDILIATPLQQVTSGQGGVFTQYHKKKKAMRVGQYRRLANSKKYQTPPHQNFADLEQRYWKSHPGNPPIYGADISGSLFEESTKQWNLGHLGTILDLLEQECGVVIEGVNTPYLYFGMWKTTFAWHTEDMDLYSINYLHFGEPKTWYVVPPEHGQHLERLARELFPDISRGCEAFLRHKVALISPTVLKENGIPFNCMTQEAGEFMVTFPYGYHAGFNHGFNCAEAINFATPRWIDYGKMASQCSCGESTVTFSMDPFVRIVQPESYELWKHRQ
Tau fluor cs – counter-screen for tau fibril formation inhibitors | AID 1463 | tau K18 P301L Alexa594 fluorescence, heparin fibrillization | Potency, µM (top dose mostly 57.7 µM), for the others: at the highest dose activity change, negative = decrease | hit rate 0.93% among 280,000; also: potency is read from the fitted curve at half-maximal effect; nearly all actives have a fitted effect of over 55% in size
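Human tau K18 P301L (15 uM unlabeled, 0.24 uM Alexa 594-labeled) in 100 mM sodium acetate pH 7 with 20 uM heparin, 6 hr at 37 C. ThT 30 uM added, 1 hr ambient; Alexa 594 FP and total fluorescence read at 555/632 nm.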
Coupling enz – counter-screen for Giardia aldolase inhibitors: coupling enzyme system; activity change, negative = inhibition, % at 58.2 µM, hits read low; coupling enzyme system counterscreen, AmpLite Red fluorescence; hit rate 0.67% among 290,000; in the data active = activity change below about -30%
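Counterscreen of the coupled detection system alone, without aldolase: glyceraldehyde-3-phosphate coupling enzymes plus AmpLite Red readout. Compounds at 57.5 uM final, 10 min RT preincubation, 20 min RT reaction, fluorescence 525/598 nm.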
Sfp PPTase inh – Sfp phosphopantetheinyl transferase inhibition; Biochemical Sfp PPTase activity, qHTS; hit rate 3.5% among 310,000; Potency, µM, for inactives: largest response in the series, negative = inhibition, usual class: inhibitors;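 also: the enzyme is Sfp with the accession as filed and its product quenches rhodamine fluorescence; potency is read from the fitted curve at half-maximal effect; 0% = enzyme reaction without inhibitor and -100% = no enzyme wells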
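Step 1, compound plus 15 nM Sfp-PPTase, 15 min, room temperature. Step 2, add rhodamine-CoA (5 uM) and BHQ-2-YbbR (12.5 uM). Step 3, read 525/598 nm fluorescence at 0 and 30 min.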
Numbers without * were called inactive; ? = inconclusive; . = no result given; [ ] = remark or other dose. Unless noted, calls follow the shape of the dose curve; as a rule, active = well fitted curve in the direction sought with a large enough effect; inconclusive = small, poorly fitted or top-dose-only effect, or another doubt; inactive = no such curve, though single readings can be large; an effect the other way counts as inactive or inconclusive. Unless noted, % is scaled to controls: 0 for no effect and ±100 for the full control effect.

SMILES | Tau ThT inhib | Tau fibril FP | JMJD2E inh | Tau fluor cs | Coupling enz | Sfp PPTase inh
Cc1ccc(C)c(CSC2=NC(C)(C)Nc3ccccc32)c1 | ? | 0.6% | . | 11.2µM*[quencher] | . | .
c1ccc(-c2ncc3ccccn23)cc1 | ? | -9.3% | ? | -28.2% | 0.4 | 15.8µM*
CC(C)C[C@H](NC(=O)[C@@H]1CCCN1C(=O)[C@H](CO)NC(=O)[C@H](Cc1ccccc1)NC(=O)CNC(=O)[C@@H]1CCCN1C(=O)[C@@H]1CCCN1C(=O)[C@@H](N)CCCN=C(N)N)C(=O)O | . | . | . | . | 0.1 | 5.7%
CC1(C)C=Cc2c(c3c(c4c(=O)c(-c5ccc(O)cc5)coc24)OC(C)(C)CC3)O1 | ? | ? | ? | ? | -2.9 | -21.9%
COc1ccc(-c2ncc(CN3CCC(CO)(Cc4cccc(OC)c4)CC3)cn2)cc1 | -15.2% | 2.9% | ? | -12.8% | -0.7 | 14.4%
COc1ccccc1NC(=O)c1ccc(N)cc1 | -11.8% | 1.5% | 1.9% | 2.3% | -0.1 | 11.8%
CCCCCCCCCCCCC/C=C/[C@@H](O)C(CO)NC(C)=O (stereo not given in full) | -2.0% | -5.8% | -7.7% | -8.3% | -2.4 | -17.2%
CO/N=C/c1ccc(Oc2ccc([N+](=O)[O-])cc2[N+](=O)[O-])c(OC)c1 | 14.9% | 5.0% | -3.5% | 1.3% | -7.0 | ?
CCOC(=O)CCN1C(=O)[C@H]2[C@H]3[C@H](O)[C@H](O)C/C(=N/NC(=O)OCc4ccccc4)[C@@H]3CC[C@@H]2C1=O | -8.7%[11.5 µM] | -0.3%[11.6 µM] | . | -10.3%[11.6 µM] | 1.3 | 24.8%
CCOc1ccc(NC(=O)Cn2c(=O)n(Cc3nc(-c4ccccc4)no3)c(=O)c3cc4c(cc32)OCO4)cc1 | 2.9% | ? | . | -29.6% | . | .
NCc1ccccc1Sc1ccccc1CO | . | . | . | . | . | -16.4%
Oc1ccc(N=Nc2c(O)ccc3ccccc23)cc1 | 2.51µM* | ? | -16.4% | 11.2µM*[quencher] | -10.7 | ?
N#Cc1cccc(NC(=O)CSc2ccc3c4c(cccc24)C(=O)c2ccccc2-3)c1 | ? | -13.9% | 8.4% | ? | -0.8 | 11.4%
CC(C)N(C)C1CCN(S(=O)(=O)c2ccc3[nH]c(=O)ccc3c2)CC1 | -8.9% | -6.4% | . | -8.6% | . | .
CC(C)Cc1nnc(NC(=O)CSc2ccccn2)s1 | -15.6% | -5.0% | 9.8% | -14.0% | 4.2 | 44.7µM*
CCCCCC=CCC=CCCCCCCCC(=O)OCC | . | . | . | . | . | 26.8%
COc1cccc(CNC(=O)CCC2CCCN(C(=O)c3cc(C)on3)C2)c1 (stereo not given) | -7.8% | ? | 6.1% | -15.7% | 0.3 | 6.2%
O=C(CSc1nc(-c2ccccc2)nc2c1CCCC2)c1ccc(F)cc1 | -2.6% | -12.2% | . | -9.1% | . | .
CC[n+]1c(C)sc2sc3ccccc3c21 | . | -60.5% | 14.1µM* | -10.6% | -4.4 | 2.82µM*
CCOC(=O)C(=Cc1cc(=O)c(OC)co1)C(=O)OCC | ? | ? | -7.7% | 4.0% | 0.7 | 6.31µM*
O=C1/C(=C\c2ccco2)SC(=S)N1C1CCS(=O)(=O)C1 (stereo not given) | 25.1µM* | ? | 28.2µM* | ? | -13.4 | 31.6µM*
COc1ccc(-c2nc(N/N=C(\C)c3ccc(O)cc3)c3ccccc3n2)cc1 | ? | 6.5% | -9.8% | 20µM*[quencher] | -5.6 | -24.5%
Cc1cc(C)c2c(c1)-c1c(ssc1=S)C(C)(C)N2C(=O)CSc1nncn1C | ? | 5.8% | -1.2% | -5.5% | 2.5 | 50.1µM*
CCN(CC)c1ccc(/C=C2/C(=O)c3ccc(C(=O)O)cc3C2=O)cc1 | 3.16µM* | ? | -3.0% | -11.0% | 2.1 | ?
CC(=O)C1=C(O)C(=O)N(c2ccc(O)cc2)C1c1ccccc1[N+](=O)[O-] (stereo not given) | . | . | . | . | -0.9 | 35.5µM*
COc1ccccc1N(C)S(=O)(=O)c1ccc(Cl)c(C(=O)NNC(=O)c2ccccc2O)c1 | . | . | . | . | . | 56.2µM*
O=C(NN=c1c(=O)c2ccccc2c1=O)c1ccccc1 | 5.62µM* | ? | -6.0% | -25.1% | -42.7* | 6.9%

Screens (PubChem BioAssay)
